The values below come from PubChem BioAssay.

The nature of test [1]: rapamycin-like changes in RPL19A-GFP expression – cell-based, S. cerevisiae, multiplex flow cytometry, primary screen (AID 1862).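 Note: lower values mimic rapamycin by blocking the RPL19A rise seen in DMSO cells.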 To be noted: S. cerevisiae RPL19A-GFP strain, flow cytometry fluorescence, 3 h; at 10 µM; stronger effect = lower value.
Test [2] in a line: TOR pathway GLN3 branch reporter MEP2-GFP changes – S. cerevisiae, multiplex flow cytometry, primary screen (AID 1867;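 active = GFP response, as percent of the DMSO control, above the screen-wide mean plus 3 SD, about 139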;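 note: median GFP channel fluorescence of barcode-gated MEP2-GFP cells measured by flow cytometry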). The settings on record: S. cerevisiae MEP2-GFP strain, 3 h, at 10 µM, stronger effect = higher value, 100% means same as DMSO wells.
A short description of test [3]: TOR pathway RTG branch CIT2 reporter changes – S. cerevisiae, GFP fusion, multiplex flow cytometry, primary screen (AID 1870;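 active = percent response above a set limit, the screen-wide mean plus 3 SD, cut at about 130% in these data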;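 note: barcoded CIT2-GFP strain pooled with four other GFP strains with rapamycin as positive control; median GFP fluorescence per well over plate mean of DMSO wells so 100% = DMSO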). The settings on record: S. cerevisiae CIT2-GFP expression, 3 h, at 10 µM, stronger effect = higher value. In general terms: In flow cytometry, cells or beads pass a laser one at a time.
Test [4] can be described thus: TOR pathway LAP4-GFP level changes – S. cerevisiae, multiplex flow cytometry, primary screen (AID 1873;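 active = GFP signal, as percent of the solvent control, above the screen mean plus 3 SD, about 149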). To be noted: S. cerevisiae LAP4-GFP expression, 3 h, at 10 µM, stronger effect = higher value.
Test [5] can be described thus: yeast AGP1-GFP level changes, GLN3 branch – cell-based, multiplex flow cytometry, S. cerevisiae, primary screen (AID 1887;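 active = GFP signal above the screen-wide mean plus 3 SD, that is over about 124.5% of the solvent control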;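 note: AGP1-GFP fusion strain of S. cerevisiae within a five-strain barcoded multiplex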). The settings on record: 3 h, at 10 µM, stronger effect = higher value.
Test [6] can be described thus: reduced mouse 2C T cell binding to pMHC/ICAM-1 vesicles – MLPCN validation set, flow cytometry, LFA-1/ICAM-1 modulator project, pilot screen (AID 2523;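 active = response below a set limit, under 55% cells CD8-positive and vesicle-bound, and CD8 cells' 90th-percentile brightness under 279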;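 for vesicle binding response: mean PE anti-B7-1 fluorescence of CD8+ cells relative to row control; 100% = QL9-loaded vesicles with DMSO vehicle in the same plate row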). The settings on record: 2C mouse CD8+ T cells, at 7 µM, stronger effect = lower value; double positive events: measured here: CD8+/vesicle+ event percentage.
In test [7] the target is Integrin beta-1 (Homo sapiens) + Integrin alpha-4 (Homo sapiens) (UniProt P13612+P05556). The test is described as follows: alpha4beta1 integrin LIBS antibody binding reduction – U937 cells, HUTS-21 mAb, flow cytometry, validation set, VLA-4 allosteric modulator project, pilot screen (AID 2674;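 active = inhibition above 50%, about 3 SD of the validation set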;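 note: antibody binding induced by the VLA-4 ligand LDV present at three times its Kd; 0% = LDV ligand with antibody and no compound and 100% = antibody without LDV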). To be noted: HUTS-21 LIBS mAb binding, at 6.7 µM, stronger effect = higher value, binding induced by LDV ligand.

Test [8] can be described thus: calorie-restriction mimetic ROS inhibitors, yeast – validation compound set, pilot screen (AID 2706;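 active = superoxide response below 65% of plate, a cut near 3 SD across the whole screen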;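 note: yeast exposed to compound for one week at 30 degrees C before staining; 100% = mean of all compound wells on the same plate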). To be noted: S. cerevisiae aging, superoxide DHE fluorescence; at 10 µM, stronger effect = lower value.
The target in test [9] is Beta-adrenergic receptor kinase 1 (Homo sapiens) (UniProt P25098). Nature of the test: GRK2 binders displacing RNA aptamer, biochemical, validation, human GRK2, bead flow cytometry (AID 488806;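 active = aptamer binding inhibition above 30%, about 3 SD of noise from non-fluorescent compounds; inactive = inhibition at or below 30%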). The settings on record: bead-bound GRK2, FAM-aptamer displacement, at 10 µM, stronger effect = higher value.
Test [10] addresses AP-2 complex subunit beta (Homo sapiens) (UniProt P63010). The test is described as follows: beta-arrestin/AP2 interaction blockers – biochemical, validation set, GST-AP2 beads, flow cytometry, pilot screen (AID 504541;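 active = inhibition above 54%, about 3 SD of non-fluorescent compounds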;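 note: AP2 carries R879A mutation and is captured from E. coli lysate; bead-bound FITC arrestin peptide fluorescence measuring arrestin peptide binding to AP2; 0% = DMSO wells and 100% = excess unlabeled arrestin peptide control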). The settings on record: FITC arrestin peptide, at 10 µM, stronger effect = higher value, AP2 beta2 appendage fragment, R879A mutant.
A short description of test [11]: cytosolic pH regulators acting via V-ATPase – S. cerevisiae, pHLuorin, HTS validation (AID 504600; in the data active = response above about 15%;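 note: plate controls were DMSO for no effect and reference compound for full effect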). To be noted: V-ATPase proton transport, at 10 µM, stronger effect = higher value.
Test [12] relates to anti-desmoglein-3 scFv antibody binding to human DSG3. The test is described as follows: blockers of pathogenic pemphigus antibody–desmoglein-3 binding – biochemical, validation compound set, bead-based, flow cytometry, pilot screen (AID 588368;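 active = binding below the plate cutoff, the plate median minus 3 SD, with a reading above zero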;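 note: signal is the median channel fluorescence of bead-bound GFP antibody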). To be noted: Protein G beads, DSG3-Fc, scFv-GFP binding, at 10 µM, stronger effect = lower value.
A short description of test [13]: Nile Red efflux blockade in pump-expressing yeast – validation compound set, multiplex, phenotypic, pilot screen (AID 588506;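 active = efflux inhibition above 0.42, the validation set average plus 4 SD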;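 note: Nile Red retained in cells so higher fluorescence means more efflux inhibition; 0 = negative control wells and 1 = enniatin B 25 µM full block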). To be noted: S. cerevisiae pump-expressing triplex, Nile Red efflux flow cytometry; at 10 µM; stronger effect = higher value; the pumps come from Candida albicans.
Test [14] addresses ATP-binding cassette sub-family B member 6 (Homo sapiens) (UniProt Q9NP58). Nature of the test: blockers of ABCB6-driven porphyrin uptake – K562-ABCB6 cells, flow cytometry, validation set, pilot screen (AID 588550;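 active = inhibition above the screen-wide mean plus 3 SD, about 51%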;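 note: 0% = DMSO wells and 100% = benzethonium chloride 70 µM positive control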). The settings on record: K562-ABCB6 porphyrin accumulation, 1 h, at 10 µM, stronger effect = higher value.
Test [15] is described as follows: AML differentiation inducers, ER-HoxA9 marrow cells – cell-based, GFP/MAC1 double positive, flow cytometry, validation set, primary screen (AID 588685;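 active = differentiation response of at least 50%, scaled between solvent and reference control, from cells with both markers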;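 note: compound exposure lasts four days before antibody staining and flow analysis; 0% = DMSO wells and 100% = 5 µM fulvestrant positive control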). The settings on record: stronger effect = higher value, normalized: vehicle 0, fulvestrant 100.

Each structure is given as a SMILES string. Records with an inconclusive call do not appear. Active and inactive are the calls of the source. Cut-off read from the data, not from the text of the source, unless noted: active = percent of DMSO control GFP below about 86%; inactive = the rest, inconclusive results apart.

Chain of Beta-adrenergic receptor kinase 1 (Homo sapiens) (P25098 whole entry, looked up): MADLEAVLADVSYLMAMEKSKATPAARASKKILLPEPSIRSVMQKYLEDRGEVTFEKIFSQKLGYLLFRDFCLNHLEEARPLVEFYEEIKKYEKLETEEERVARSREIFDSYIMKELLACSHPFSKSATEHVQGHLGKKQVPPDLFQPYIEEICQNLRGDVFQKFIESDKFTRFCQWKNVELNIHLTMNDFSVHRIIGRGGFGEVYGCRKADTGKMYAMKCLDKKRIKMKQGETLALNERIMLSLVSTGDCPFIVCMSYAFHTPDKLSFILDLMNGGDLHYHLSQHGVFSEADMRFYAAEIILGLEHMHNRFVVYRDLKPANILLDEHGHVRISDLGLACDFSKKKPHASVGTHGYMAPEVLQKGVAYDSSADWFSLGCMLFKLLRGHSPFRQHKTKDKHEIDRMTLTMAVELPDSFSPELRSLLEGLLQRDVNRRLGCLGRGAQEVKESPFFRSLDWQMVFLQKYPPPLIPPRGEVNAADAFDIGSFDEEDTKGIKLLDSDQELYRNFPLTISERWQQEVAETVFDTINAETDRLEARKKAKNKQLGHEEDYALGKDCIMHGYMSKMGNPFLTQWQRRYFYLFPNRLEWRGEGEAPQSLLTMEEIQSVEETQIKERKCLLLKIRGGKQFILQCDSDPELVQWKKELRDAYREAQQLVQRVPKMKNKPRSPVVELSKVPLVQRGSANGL
Chain of Integrin beta-1 (Homo sapiens) + Integrin alpha-4 (Homo sapiens) (P05556 whole entry, looked up): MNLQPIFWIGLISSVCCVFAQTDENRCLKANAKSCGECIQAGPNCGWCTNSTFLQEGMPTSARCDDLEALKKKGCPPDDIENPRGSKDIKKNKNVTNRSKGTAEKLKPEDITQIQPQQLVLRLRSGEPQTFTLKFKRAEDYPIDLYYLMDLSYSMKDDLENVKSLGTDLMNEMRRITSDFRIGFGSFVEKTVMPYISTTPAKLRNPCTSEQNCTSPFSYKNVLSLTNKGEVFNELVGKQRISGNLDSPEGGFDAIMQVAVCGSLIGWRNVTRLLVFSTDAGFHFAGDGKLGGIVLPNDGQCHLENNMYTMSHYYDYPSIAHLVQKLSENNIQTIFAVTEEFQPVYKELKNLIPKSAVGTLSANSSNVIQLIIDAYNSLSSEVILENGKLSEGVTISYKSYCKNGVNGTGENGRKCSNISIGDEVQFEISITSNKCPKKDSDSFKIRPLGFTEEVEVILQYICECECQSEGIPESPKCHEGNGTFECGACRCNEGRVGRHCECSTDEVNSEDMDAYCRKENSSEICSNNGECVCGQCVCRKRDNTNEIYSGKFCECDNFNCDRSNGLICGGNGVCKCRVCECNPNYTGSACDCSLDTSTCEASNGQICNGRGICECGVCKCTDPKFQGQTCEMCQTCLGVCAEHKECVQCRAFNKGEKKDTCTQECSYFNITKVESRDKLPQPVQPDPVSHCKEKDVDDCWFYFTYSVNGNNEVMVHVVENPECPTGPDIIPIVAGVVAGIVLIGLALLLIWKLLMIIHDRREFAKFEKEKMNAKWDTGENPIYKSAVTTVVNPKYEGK
Chain of Integrin beta-1 (Homo sapiens) + Integrin alpha-4 (Homo sapiens) (P13612 whole entry, looked up): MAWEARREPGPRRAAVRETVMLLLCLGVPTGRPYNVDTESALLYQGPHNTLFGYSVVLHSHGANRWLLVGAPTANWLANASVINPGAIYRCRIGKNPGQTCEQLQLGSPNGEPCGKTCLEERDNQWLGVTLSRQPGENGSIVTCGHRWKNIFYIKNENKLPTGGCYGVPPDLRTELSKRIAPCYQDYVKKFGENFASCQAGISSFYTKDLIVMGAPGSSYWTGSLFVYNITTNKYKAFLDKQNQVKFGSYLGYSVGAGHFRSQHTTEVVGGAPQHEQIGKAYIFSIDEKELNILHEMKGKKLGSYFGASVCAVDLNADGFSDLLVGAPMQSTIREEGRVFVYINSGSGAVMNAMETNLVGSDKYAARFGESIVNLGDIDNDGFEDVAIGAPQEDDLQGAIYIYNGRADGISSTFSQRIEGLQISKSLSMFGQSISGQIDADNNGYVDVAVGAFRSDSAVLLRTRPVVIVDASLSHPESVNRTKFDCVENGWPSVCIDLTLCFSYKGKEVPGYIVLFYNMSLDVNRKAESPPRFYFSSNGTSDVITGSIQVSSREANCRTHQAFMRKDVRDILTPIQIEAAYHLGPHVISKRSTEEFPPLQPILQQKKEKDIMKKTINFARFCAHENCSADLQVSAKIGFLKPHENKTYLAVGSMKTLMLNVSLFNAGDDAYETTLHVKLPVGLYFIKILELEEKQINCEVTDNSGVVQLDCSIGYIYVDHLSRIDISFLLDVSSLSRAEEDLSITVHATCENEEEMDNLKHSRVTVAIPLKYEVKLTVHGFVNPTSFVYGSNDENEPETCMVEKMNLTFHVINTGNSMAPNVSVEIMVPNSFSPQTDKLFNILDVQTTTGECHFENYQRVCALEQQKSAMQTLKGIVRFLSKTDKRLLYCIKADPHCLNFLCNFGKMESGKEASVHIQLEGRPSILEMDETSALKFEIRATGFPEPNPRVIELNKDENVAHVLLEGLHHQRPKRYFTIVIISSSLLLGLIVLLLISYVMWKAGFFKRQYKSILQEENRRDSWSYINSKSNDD
Chain of ATP-binding cassette sub-family B member 6 (Homo sapiens) (Q9NP58 whole entry, looked up): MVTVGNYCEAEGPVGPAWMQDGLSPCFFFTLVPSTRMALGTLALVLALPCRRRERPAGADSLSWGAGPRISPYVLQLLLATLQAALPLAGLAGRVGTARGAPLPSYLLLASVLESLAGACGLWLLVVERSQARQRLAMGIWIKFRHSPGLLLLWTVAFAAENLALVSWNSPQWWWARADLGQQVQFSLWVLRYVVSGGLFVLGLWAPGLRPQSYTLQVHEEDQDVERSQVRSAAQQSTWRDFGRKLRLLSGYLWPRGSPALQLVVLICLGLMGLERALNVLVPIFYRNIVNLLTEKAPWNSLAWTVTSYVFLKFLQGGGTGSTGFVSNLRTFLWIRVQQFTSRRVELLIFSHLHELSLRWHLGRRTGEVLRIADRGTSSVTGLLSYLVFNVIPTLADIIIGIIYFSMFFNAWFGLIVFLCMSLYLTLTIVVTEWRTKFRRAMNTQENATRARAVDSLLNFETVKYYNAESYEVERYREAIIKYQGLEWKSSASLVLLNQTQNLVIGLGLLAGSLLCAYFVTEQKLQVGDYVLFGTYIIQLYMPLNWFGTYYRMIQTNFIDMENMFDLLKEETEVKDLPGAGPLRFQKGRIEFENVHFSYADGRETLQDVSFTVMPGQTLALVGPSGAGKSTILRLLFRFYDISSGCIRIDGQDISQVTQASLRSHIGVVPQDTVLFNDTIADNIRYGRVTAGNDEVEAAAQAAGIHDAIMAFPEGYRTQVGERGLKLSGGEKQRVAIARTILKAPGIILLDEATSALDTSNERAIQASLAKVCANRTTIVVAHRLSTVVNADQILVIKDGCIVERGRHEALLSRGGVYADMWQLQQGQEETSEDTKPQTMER
Chain of AP-2 complex subunit beta (Homo sapiens) (P63010 whole entry, looked up, the tested form may be a part, one chain of several): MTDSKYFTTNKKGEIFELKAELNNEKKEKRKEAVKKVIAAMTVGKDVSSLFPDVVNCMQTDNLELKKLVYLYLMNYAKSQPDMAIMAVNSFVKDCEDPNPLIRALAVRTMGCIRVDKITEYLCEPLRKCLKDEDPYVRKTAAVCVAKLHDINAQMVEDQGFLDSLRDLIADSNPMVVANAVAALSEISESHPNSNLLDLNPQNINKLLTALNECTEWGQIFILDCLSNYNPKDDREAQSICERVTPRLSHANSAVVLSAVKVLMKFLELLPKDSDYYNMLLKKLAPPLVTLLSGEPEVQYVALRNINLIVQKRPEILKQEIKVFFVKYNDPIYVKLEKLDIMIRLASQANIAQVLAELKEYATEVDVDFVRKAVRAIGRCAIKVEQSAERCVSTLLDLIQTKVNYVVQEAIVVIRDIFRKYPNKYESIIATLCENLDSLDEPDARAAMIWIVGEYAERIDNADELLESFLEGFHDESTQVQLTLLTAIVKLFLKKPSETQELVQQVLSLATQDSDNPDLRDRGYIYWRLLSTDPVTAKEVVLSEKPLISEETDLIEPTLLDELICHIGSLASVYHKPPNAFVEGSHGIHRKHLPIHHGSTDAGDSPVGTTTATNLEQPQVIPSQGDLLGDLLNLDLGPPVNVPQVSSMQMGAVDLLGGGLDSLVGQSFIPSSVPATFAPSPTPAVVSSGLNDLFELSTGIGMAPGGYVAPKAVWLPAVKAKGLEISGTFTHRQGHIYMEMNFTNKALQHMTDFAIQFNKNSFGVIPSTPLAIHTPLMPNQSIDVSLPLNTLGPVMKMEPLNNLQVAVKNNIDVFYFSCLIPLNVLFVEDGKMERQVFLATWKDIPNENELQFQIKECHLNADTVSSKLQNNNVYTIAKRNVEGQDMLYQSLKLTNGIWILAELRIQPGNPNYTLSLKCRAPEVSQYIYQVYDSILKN

Broadly, the inhibition is the relative decrease from the control value, in per cent. Take `COC(=O)c1cc(-c2ccc(C)o2)nc2ccccc12`: the percent of DMSO control GFP in [1] was 101% (inactive). Also, the GFP response vs DMSO in test [2] is 95.9% (inactive); in [4] it was 109% (inactive). In [3], the percent response of DMSO control is 93.9% (inactive). In addition, the GFP response, % of DMSO in [5] was 78.2% (inactive). In test [6], this molecule showed a double positive events of 45.1%. Besides, the vesicle binding response in [6] is 76.1% (inactive). Also, the inhibition in test [7] is -21.7% (inactive); in test [10], 3.96% (inactive); in [14] it was 10% (inactive). In addition, the superoxide response (% of plate) in [8] is 109% (inactive). In addition, the aptamer binding inhibition in test [9] was 5% (inactive). In test [11], the response was 2% (inactive). For the same molecule, the binding (% of control) in test [12] was 108% (inactive). For the same molecule, the efflux inhibition (fraction of control) in [13] was 0.94 (active). Also, in test [15], the differentiation response is -8.27% (inactive).

With `CC(C)OC(=O)CC1C(=O)NCCN1C(=S)NC(=O)c1cccs1` (stereo not given), in [1], the percent of DMSO control GFP is 98.1% (inactive). For the same molecule, the GFP response vs DMSO was 86.7% (inactive) in test [2] and 98.4% (inactive) in test [4]. In addition, the percent response of DMSO control in test [3] is 107% (inactive). In test [5], the GFP response, % of DMSO was 107% (inactive). For the same molecule, the double positive events in test [6] was 63.2%. For the same molecule, the vesicle binding response in test [6] is 190% (inactive). Further, the figures for the inhibition in test [7], in [10] and in test [14] were 10% (inactive), -4.49% (inactive) and 8% (inactive), respectively. Also, the superoxide response (% of plate) in [8] is 87.2% (inactive). Moreover, the aptamer binding inhibition in test [9] was -2% (inactive). Also, the response in test [11] was 2.24% (inactive). The binding (% of control) in [12] is 104% (inactive). The efflux inhibition (fraction of control) in test [13] is -0.2 (inactive). In test [15], the differentiation response was 0% (inactive).

With `COc1cccc2c1C(=O)O/C2=C/c1ccc2c(c1)OCO2`, in test [1], the percent of DMSO control GFP is 95.2% (inactive). Moreover, the GFP response vs DMSO is 103% (inactive) in [2] and 92.3% (inactive) in test [4]. Also, the percent response of DMSO control in test [3] was 93% (inactive). Besides, the GFP response, % of DMSO in [5] was 83.8% (inactive). In [6], this molecule yielded a double positive events of 64.2%. Also, in [6], the vesicle binding response was 177% (inactive). Besides, the inhibition in [7] was -3.04% (inactive); in test [10], -5.67% (inactive); in test [14], 8% (inactive). The superoxide response (% of plate) in [8] was 106% (inactive). For the same molecule, the aptamer binding inhibition in test [9] is 1% (inactive). The response in [11] is -7.76% (inactive). In test [12], the binding (% of control) was 99.8% (inactive). The efflux inhibition (fraction of control) in [13] was -0.35 (inactive). Also, in [15], the differentiation response is -24.4% (inactive).

For `Clc1ccc(OCCCN2CCCCC2)c(Br)c1`, the percent of DMSO control GFP in [1] is 105% (inactive). For the same molecule, the GFP response vs DMSO in test [2] was 95.9% (inactive); in [4], 88.3% (inactive). The percent response of DMSO control in [3] was 112% (inactive). In addition, in [5], the GFP response, % of DMSO was 98.7% (inactive). In test [6], this molecule returned a double positive events of 57.1%. In [6], the vesicle binding response was 202% (inactive). Further, the results for the inhibition in test [7], in test [10] and in test [14] were 4.42% (inactive), -6.22% (inactive) and 7% (inactive), respectively. The superoxide response (% of plate) in [8] is 88.5% (inactive). The aptamer binding inhibition in test [9] is -2% (inactive). Besides, the response in [11] was 0.07% (inactive). For the same molecule, in test [12], the binding (% of control) is 103% (inactive). The efflux inhibition (fraction of control) in test [13] was -0.35 (inactive). The differentiation response in test [15] was 0% (inactive).

Regarding `CC(NC(=O)c1ccc(OC2CCN(Cc3ccccn3)CC2)cc1)c1ccccc1` (stereo not given), the percent of DMSO control GFP in [1] is 106% (inactive). Moreover, the GFP response vs DMSO in test [2] was 102% (inactive); in [4] it was 99.4% (inactive). The percent response of DMSO control in test [3] was 105% (inactive). Further, the GFP response, % of DMSO in test [5] was 100% (inactive). In [6], the double positive events stood at 59.3%. In [6], the vesicle binding response was 110% (inactive). For the same molecule, the inhibition in [7] was 14.7% (inactive); in test [10] it was 32.2% (inactive); in test [14] it was 6% (inactive). Also, in test [8], the superoxide response (% of plate) was 93.3% (inactive). Further, in test [9], the aptamer binding inhibition is -2% (inactive). For the same molecule, in test [11], the response was -10.2% (inactive). In addition, the binding (% of control) in test [12] is 102% (inactive). Besides, the efflux inhibition (fraction of control) in test [13] was -0.31 (inactive). Moreover, in test [15], the differentiation response is 0% (inactive).
